Shown is part of a subset that was picked to be rich in hits.
miR122 inh = raises miR-122 sensor activity in Huh7 cells; 0.14% of 340,000 active; Huh7 psiCHECK-miR122 Renilla luciferase sensor, 48 h; activation, % at 12.5 µM;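 active = mean activation of 30% or more, with every replicate also reaching 30%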;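 also: higher luciferase signal means stronger suppression of miR-122 activity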
Large screens that a line does not name were inactive.

C[C@@H]1CN([C@H](C)CO)C(=O)c2cc(-c3ccccc3)cnc2O[C@H]1CN(C)C(=O)Nc1ccc2c(c1)OCO2	none
C[C@@H]1CN([C@H](C)CO)S(=O)(=O)c2ccc(C#C[C@@H](C)O)cc2O[C@@H]1CN(C)Cc1cncnc1	none
C[C@@H]1CN([C@H](C)CO)S(=O)(=O)c2ccc(Br)cc2O[C@@H]1CN(C)S(C)(=O)=O	none
CC(C)CC#Cc1ccc2c(c1)O[C@@H](CN(C)C(=O)NC1CCCC1)[C@H](C)CN([C@H](C)CO)S2(=O)=O	none
C[C@H]1CN([C@@H](C)CO)C(=O)c2cc(-c3ccccc3)cnc2O[C@@H]1CN(C)C(=O)Nc1ccccc1	none
CO[C@H]1CN(C)C(=O)c2cc(NC(=O)c3ccc(F)cc3)ccc2OC[C@H](C)N(C)C[C@@H]1C	none
COc1ccccc1-c1ccc2c(c1)O[C@H](CN(C)S(=O)(=O)c1ccccc1)[C@H](C)CN([C@@H](C)CO)S2(=O)=O	none
COc1nnc(-c2ccc(N3CCOCC3)c(NC(=O)c3ccccc3)c2)c2ccccc12	miR122 inh 45.1
CC(C)(CNC(=S)NCCc1ccccc1)CNC(=S)NCCc1ccccc1	none
COCC#Cc1ccc2c(c1)O[C@@H](CN(C)Cc1cncnc1)[C@@H](C)CN([C@@H](C)CO)S2(=O)=O	none
COc1ccccc1C#Cc1ccc2c(c1)O[C@H](CN(C)Cc1cccnc1)[C@@H](C)CN([C@@H](C)CO)S2(=O)=O	miR122 inh 40.5
C[C@@H]1CN([C@@H](C)CO)S(=O)(=O)c2ccc(-c3cccc(C(=O)N(C)C)c3)cc2O[C@H]1CN(C)C(=O)Nc1ccccc1	none
COc1cccc(-c2cnc3c(c2)C(=O)N([C@@H](C)CO)C[C@@H](C)[C@H](CN(C)C(=O)CC2CC2)O3)c1	none
COCC#Cc1ccc2c(c1)O[C@@H](CN(C)C(=O)C1CCCCC1)[C@H](C)CN([C@H](C)CO)S2(=O)=O	none
C[C@H]1CN([C@@H](C)CO)C(=O)c2cccc(NC(=O)C3CCCCC3)c2O[C@@H]1CN(C)Cc1ccc(C(=O)Nc2ccccc2N)cc1	none
O=C(Nc1ccc(S(=O)(=O)NCCc2ccccc2)cc1)c1ccco1	none
O=C(Nc1ccc(CN2CCOCC2)cc1)c1ccc(-c2ccc(Cl)cc2Cl)o1	miR122 inh 33.8
COc1ccccc1-c1ccc2c(c1)O[C@H](CN(C)S(=O)(=O)c1ccc(C)cc1)[C@H](C)CN([C@@H](C)CO)S2(=O)=O	none
COc1ccc(-c2cnc3c(c2)C(=O)N([C@H](C)CO)C[C@H](C)[C@@H](CN(C)C(=O)Cc2ccccc2)O3)cc1	none
COc1ccccc1-c1cnc2c(c1)C(=O)N([C@H](C)CO)C[C@@H](C)[C@@H](CN(C)Cc1ccccc1)O2	none
C[C@@H]1CN([C@@H](C)CO)C(=O)Cc2cc(NC(=O)C3CCCCC3)ccc2O[C@H]1CN(C)Cc1ccncc1	none
CCCC(=O)Nc1ccc2c(c1)OC[C@@H](C)N(C)C[C@H](C)[C@H](OC)CN(C)C2=O	none
C[C@@H]1CN([C@H](C)CO)S(=O)(=O)c2ccc(C3=CCCCC3)cc2O[C@@H]1CN(C)C(=O)CC1CC1	none
C[C@@H]1CN([C@@H](C)CO)S(=O)(=O)c2ccc(C3=CCCCC3)cc2O[C@@H]1CN(C)C(=O)CC1CC1	none
CCOc1cc(NC(=O)c2ccccn2)c(OCC)cc1NC(=O)c1ccc(Cl)cc1	miR122 inh 34
COc1ccc(NS(=O)(=O)c2ccc(N3CCOCC3)c(NC(=O)c3cccc(F)c3)c2)cc1	none
Cc1ccc(C2CN=NC23CCc2ccccc2C3=O)cc1 (stereo not drawn)	miR122 inh 50.6
C[C@@H]1CN([C@H](C)CO)C(=O)c2cc(C3=CCCC3)cnc2O[C@@H]1CN(C)C(=O)C1CCCCC1	none
CO[C@H]1CN(C)C(=O)c2cc(NS(=O)(=O)CC(F)(F)F)ccc2OC[C@@H](C)N(C)C[C@H]1C	none
CC(=O)Nc1ccc(C(=O)Nc2ccc(S(=O)(=O)NCC3CCCO3)cc2)cc1 (stereo not drawn)	none
CC(=O)N(C[C@@H]1N[C@@H](CO)[C@H]1c1ccc(-c2ccccc2)cc1)C(C)C	miR122 inh 67
N/C(Cc1cccc2ccccc12)=N\OC(=O)c1ccc2c(c1)OCO2	none
COc1ccccc1C#Cc1ccc2c(c1)O[C@H](CN(C)Cc1cccnc1)[C@H](C)CN([C@@H](C)CO)S2(=O)=O	miR122 inh 39
Cc1ccc(-c2ccc3c(c2)O[C@H](CN(C)Cc2ccc(F)cc2)[C@@H](C)CN([C@H](C)CO)S3(=O)=O)cc1	none
C[C@H](CO)N1C[C@H](C)[C@@H](CN(C)C(=O)Cc2ccccc2)Oc2cc(C#Cc3ccccc3F)ccc2S1(=O)=O	none
C[C@H]1CN([C@@H](C)CO)C(=O)c2cc(C3=CCCCC3)cnc2O[C@H]1CN(C)C(=O)Cc1ccccc1	none

Source: PubChem (Broad Institute)
